Results taken from PubChem BioAssay AID1159580 (chemical genetic matrix, 2015).
“And” between values parts separate entries of the source, which are not always exact repeats. Equal entries are not always repeated. About 2,000 (36%) of roughly 5,500 compounds were called active. Not shown: some 18% with an inconclusive outcome. Cut-off read from the data, not from the text of the source: active = normalized growth mostly below about 0.91 (no sharp cut-off); inconclusive = no clear call, values can overlap the other calls; inactive = mostly above about 0.92. Some of the results follow.

Assay: chemical genetic growth profiling, strain panel (AID 1159580);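 note: tested at 20 µM; growth read once vehicle control cultures reached saturation at 30 °C; 1 = growth at the plate median or of vehicle wells; lower values mean less growth of the strain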
Conditions: S. cerevisiae deletion strains, growth OD
[1] = locus YJR075W, strain HOC1, hits give low values
[2] = locus YMR263W, strain SAP30, hits give low values
[3] = locus YMR307W, strain GAS1, hits give low values
[4] = locus YNL153C, strain GIM3, hits give low values
[5] = locus YNL322C, strain KRE1, hits give low values
[6] = locus YPL055C, strain LGE1, hits give low values

Measured: normalized growth

CNC[C@@H](O)c1ccc(O)c(O)c1
inactive: locus YAL013W, strain DEP1, hits give low values 0.993 | locus YAL021C, strain ccr4, hits give low values 1 | locus YAL026C, strain drs2, hits give low values 0.984 | locus YAL030W, strain snc1, hits give low values 1 | locus YBL061C, strain skt5, hits give low values 1 | locus YBR009C, strain hhf1, hits give low values 0.997 | locus YBR021W, strain FUR4, hits give low values 1.02 | locus YBR023C, strain chs3, hits give low values 1.01 | locus YBR171W, strain sec66, hits give low values 1 | locus YBR229C, strain ROT2, hits give low values 0.96 | locus YBR231C, strain swc5, hits give low values 0.991 | locus YBR279W, strain paf1, hits give low values 1 | locus YCL011C, strain gbp2, hits give low values 1.02 | locus YCL016C, strain dcc1, hits give low values 1.02 | locus YCL029C, strain bik1, hits give low values 0.984 | locus YCL061C, strain MRC1, hits give low values 1.01 | locus YCL069W, strain vba3, hits give low values 1.01 | locus YCR088W, strain abp1, hits give low values 1.01 | locus YDL005C, strain med2, hits give low values 0.997 | locus YDL035C, strain GPR1, hits give low values 0.981 | locus YDL040C, strain nat1, hits give low values 1 | locus YDL074C, strain BRE1, hits give low values 0.984 | locus YDL101C, strain DUN1, hits give low values 0.986 | locus YDL185W, strain tfp1, hits give low values 0.966 | locus YDL192W, strain arf1, hits give low values 0.979 | locus YDR001C, strain nth1, hits give low values 1.01 | locus YDR069C, strain doa4, hits give low values 0.989 | locus YDR101C, strain arx1, hits give low values 0.982 | locus YDR137W, strain rgp1, hits give low values 1.03 | locus YDR159W, strain sac3, hits give low values 1 | locus YDR162C, strain NBP2, hits give low values 0.977 | locus YDR195W, strain ref2 0.989 | locus YDR297W, strain sur2, hits give low values 0.995 | locus YDR318W, strain mcm21, hits give low values 0.983 | locus YDR334W, strain swr1, hits give low values 0.993 | locus YDR335W, strain msn5, hits give low values 1 | locus YDR388W, hits give low values 0.99 | locus YDR392W, strain spt3, hits give low values 0.93 | locus YDR502C, strain sam2, hits give low values 0.996 | locus YEL003W, strain gim4, hits give low values 1 | locus YEL037C, strain rad23, hits give low values 1 | locus YEL061C, strain CIN8 (second series), hits give low values 1.01 | locus YEL061C, strain CIN8, hits give low values 0.978 | locus YER015W, strain faa2, hits give low values 1.01 | locus YER016W, strain bim1, hits give low values 1.01 | locus YER110C, hits give low values 0.984 | locus YER111C, strain swi4, hits give low values 1.02 | locus YER155C, strain BEM2 (second series), hits give low values 0.988 | locus YER155C, strain BEM2, hits give low values 1 | locus YER167W, strain BCK2, hits give low values 1.01 | locus YFR010W, strain ubp6, hits give low values 0.993 | locus YGL078C, strain dbp3, hits give low values 0.993 | locus YGL086W, strain mad1, hits give low values 0.977 | locus YGL167C, strain pmr1, hits give low values 1 | locus YGL173C, strain kem1, hits give low values 1 | locus YGL227W, strain vid30, hits give low values 1 | locus YGL240W, strain doc1, hits give low values 0.989 | locus YGL248W, strain PDE1, hits give low values 1 | locus YGL253W, strain hxk2, hits give low values 1.01 | locus YGR135W, strain pre9, hits give low values 1.04 | locus YGR229C, strain SMI1, hits give low values 0.99 | locus YGR252W, strain gcn5, hits give low values 1.02 | locus YHR013C, strain ard1, hits give low values 1.04 | locus YHR027C, strain rpn1, hits give low values 1.01 | locus YHR030C, strain SLT2, hits give low values 0.999 and 1.05 | locus YHR079C, strain IRE1 (second series), hits give low values 0.951 | locus YHR079C, strain IRE1, hits give low values 1.04 | locus YHR094C, strain hxt1, hits give low values 0.977 | locus YHR129C, strain ARP1, hits give low values 0.999 | locus YHR142W, strain chs7, hits give low values 1.02 | locus YHR200W, strain rpn10, hits give low values 0.97 | locus YIL066C, strain RNR3, hits give low values 0.986 | locus YIL073C, strain SPO22, hits give low values 1.02 | locus YIL125W, strain kgd1, hits give low values 0.983 | locus YIR030C, strain dcg1, hits give low values 0.999 | locus YJL092W, strain hpr5, hits give low values 1.01 | locus YJL095W, strain BCK1 (second series), hits give low values 1.01 | locus YJL095W, strain BCK1, hits give low values 1.03 and 1.07 | locus YJL115W, strain asf1, hits give low values 0.996 | locus YJL129C, strain trk1, hits give low values 1 | locus YJL134W, strain LCB3, hits give low values 0.993 | locus YJL154C, strain vps35, hits give low values 1 | locus YJL164C, strain tpk1, hits give low values 0.995 | locus YJL166W, strain qcr8, hits give low values 1.01 | locus YJL168C, strain set2, hits give low values 0.987 | locus YJL187C, strain SWE1 (second series), hits give low values 0.981 | locus YJL187C, strain SWE1, hits give low values 1 | locus YJR043C, strain POL32, hits give low values 0.978 | locus YJR066W, strain TOR1, hits give low values 0.985 | [1] 0.994 | locus YKL009W, strain mrt4, hits give low values 0.986 | locus YKL068W, hits give low values 0.977 | locus YKL085W, strain MDH1 (second series), hits give low values 0.996 | locus YKL085W, strain MDH1, hits give low values 0.996 | locus YKL160W, strain elf1, hits give low values 1.03 | locus YKR001C, strain vps1, hits give low values 0.982 | locus YKR026C, strain gcn3, hits give low values 1 | locus YKR091W, strain srl3, hits give low values 1.01 | locus YLL001W, strain dnm1, hits give low values 1.01 | locus YLL026W, hits give low values 1 | locus YLL041C, strain sdh2, hits give low values 1 | locus YLR027C, strain aat2, hits give low values 1 | locus YLR039C, strain RIC1, hits give low values 1.03 | locus YLR058C, strain SHM2, hits give low values 0.984 | locus YLR102C, strain apc9, hits give low values 0.968 | locus YLR113W, strain HOG1, hits give low values 1.08 | locus YLR221C, strain rsa3, hits give low values 1.02 | locus YLR258W, strain gsy2, hits give low values 1.02 | locus YLR262C, strain YPT6 (second series), hits give low values 1 | locus YLR262C, strain YPT6, hits give low values 0.947 | locus YLR268W, strain sec22, hits give low values 0.972 | locus YLR320W, strain mms22, hits give low values 1.03 | locus YLR330W, strain CHS5, hits give low values 0.992 | locus YLR342W, strain FKS1 (second series), hits give low values 0.999 | locus YLR342W, strain FKS1, hits give low values 1.01 | locus YLR357W, strain rsc2, hits give low values 0.957 | locus YLR370C, strain arc18, hits give low values 1.01 | locus YLR371W, strain rom2, hits give low values 0.983 | locus YLR384C, strain iki3, hits give low values 0.999 | locus YLR418C, strain cdc73, hits give low values 0.996 | locus YML016C, strain PPZ1, hits give low values 0.994 | locus YML032C, strain rad52, hits give low values 0.997 | locus YML120C, strain ndi1, hits give low values 1.03 | locus YML124C, strain tub3, hits give low values 0.983 | locus YMR058W, strain fet3, hits give low values 1 | locus YMR078C, strain ctf18, hits give low values 0.99 | locus YMR125W, strain sto1, hits give low values 0.991 | locus YMR129W, hits give low values 1.01 | locus YMR205C, strain PFK2, hits give low values 1.04 | locus YMR223W, strain ubp8, hits give low values 1.02 | locus YMR231W, strain pep5, hits give low values 0.999 | [2] 0.995 | [3] 1.05 | locus YNL067W, strain RPL9B, hits give low values 0.992 | locus YNL071W, strain lat1, hits give low values 1.02 | [4] 0.993 | locus YNL183C, strain NPR1, hits give low values 0.99 | locus YNL209W, strain ssb2, hits give low values 1 | locus YNL233W, strain BNI4, hits give low values 0.999 | locus YNL248C, strain rpa49, hits give low values 1.02 | locus YNL250W, strain rad50, hits give low values 0.96 | locus YNL271C, strain bni1, hits give low values 0.988 | locus YNL298W, strain CLA4, hits give low values 0.979 | locus YNL307C, strain MCK1, hits give low values 0.905 | locus YNL322C, strain KRE1 (second series), hits give low values 1.02 | [5] 1 | locus YNR049C, strain mso1, hits give low values 1 | locus YNR052C, strain pop2, hits give low values 0.984 | locus YOL012C, strain htz1 0.8 | locus YOL147C, strain pex11, hits give low values 0.989 | locus YOR001W, strain rrp6, hits give low values 1.01 | locus YOR061W, strain CKA2, hits give low values 0.967 | locus YOR069W, strain VPS5, hits give low values 0.991 | locus YOR070C, strain gyp1, hits give low values 1 | locus YOR080W, strain dia2, hits give low values 0.997 | locus YOR083W, strain WHI5, hits give low values 1.03 | locus YOR106W, strain vam3, hits give low values 1.02 | locus YOR136W, strain idh2, hits give low values 0.965 | locus YOR144C, strain elg1, hits give low values 0.986 | locus YOR184W, strain ser1, hits give low values 0.982 | locus YOR231W, strain MKK1, hits give low values 1.07 | locus YOR265W, strain rbl2, hits give low values 1 | locus YOR270C, strain vph1, hits give low values 1.05 | locus YOR290C, strain snf2, hits give low values 0.955 | locus YOR316C, strain cot1, hits give low values 0.966 | locus YPL051W, strain arl3, hits give low values 0.998 | [6] 1.02 | locus YPL078C, strain atp4, hits give low values 1.01 | locus YPL106C, strain sse1, hits give low values 0.984 | locus YPL240C, strain hsp82, hits give low values 1.01 | locus YPL256C, strain CLN2, hits give low values 1.03 | locus YPR119W, strain clb2, hits give low values 0.968 | locus YPR141C, strain kar3, hits give low values 0.975 | locus YPR163C, strain tif3, hits give low values 0.986 | locus YPR167C, strain met16, hits give low values 0.989 | strain wtn01, hits give low values 1

NCC(O)c1ccc(O)c(O)c1 (configuration not stated)
inactive: locus YAL040C, strain CLN3, hits give low values 1.01 and 1.02 | locus YCL061C, strain MRC1 (second series), hits give low values 0.998 | locus YDR363W, strain ESC2, hits give low values 0.991 | locus YER002W, strain NOP16, hits give low values 1.02 and 0.999 | locus YGR078C, strain PAC10, hits give low values 1 | [1] 1.02 | [2] 1.01 | [3] 1.02 | [4] 1.01 | locus YNL175C, strain NOP13, hits give low values 0.999 and 1.01 | locus YNL197C, strain WHI3, hits give low values 0.995 and 1.01 | locus YNL224C, strain SQS1, hits give low values 0.987 and 0.982 | [5] 0.997 and 1.02 | locus YOR083W, strain WHI5 (second series), hits give low values 0.98 and 0.991 | [6] 1 | locus YPL241C, strain CIN2, hits give low values 1.01
